{
  "source": "PubChem BioAssay AID720485",
  "about": "(Milwaukee Institute for Drug Discovery, 2013)",
  "note": "Some of the results follow. Activity calls are given as the source filed them.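 The calls were made as follows: active = percent inhibition of 50% or more; inactive = the rest.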",
  "data": [
    {"system": "Hepatitis C virus NS3 helicase", "test": "HCV NS3 helicase inhibitors, retest, confirmation, biochemical, fluorescence polarization, ChemBridge library (AID 720485)", "conditions": "NS3h binding to Cy5-dT15 DNA, at 100 µM, active compounds read high", "values": [
      {"molecule": "COc1cc(C=C2C(=O)NC(=O)NC2=O)ccc1OCCOc1ccc([N+](=O)[O-])cc1", "inhibition": "2.33% (inactive)"},
      {"molecule": "CCN(CC)c1ccc(C=C2C(=O)N(C)C(=O)N(C)C2=O)c(O)c1", "inhibition": "12.9% (inactive)"},
      {"molecule": "COc1ccc(C(=O)Oc2ccc3oc(=O)cc(C)c3c2)cc1OC", "inhibition": "0.212% (inactive)"},
      {"molecule": "O=C(NC(=S)Nc1ccc(-c2nc3cc(Cl)ccc3o2)cc1)c1ccco1", "inhibition": "11.8% (inactive)"},
      {"molecule": "O=C1NC(=O)C(=Cc2cc([N+](=O)[O-])cc(Br)c2O)C(=O)N1", "inhibition": "19.3% (inactive)"},
      {"molecule": "COc1ccc(N2C(=O)C=CC2=O)c([N+](=O)[O-])c1", "inhibition": "65.8% (active)"},
      {"molecule": "N#Cc1c(N)nc2sc(C(=O)Nc3ccccc3)c(N)c2c1-c1ccco1", "inhibition": "4.44% (inactive)"},
      {"molecule": "COc1cc(/C(O)=C(\\C#N)c2nc3ccccc3n2C)cc(OC)c1OC", "inhibition": "7.62% (inactive)"},
      {"molecule": "CCOc1ccc(C=C2C(=O)NC(=O)NC2=O)cc1Cl", "inhibition": "16.1% (inactive)"},
      {"molecule": "CCN(CC)c1ccc(NC(=O)/C(=C\\c2ccccc2)NC(C)=O)cc1", "inhibition": "23.5% (inactive)"},
      {"molecule": "Cc1ccc(C(=O)NCCNc2ccc([N+](=O)[O-])cc2)cc1", "inhibition": "16.1% (inactive)"},
      {"molecule": "CC(C)(C)N1C(=O)NC(=O)C(=Cc2cccs2)C1=O", "inhibition": "20.3% (inactive)"},
      {"molecule": "O=c1c2c(nc3cc(-c4cccc(F)c4)[nH]n13)CCS2", "inhibition": "41.5% (inactive)"},
      {"molecule": "Cc1ccc(C(=O)C[n+]2cc(-c3ccccc3)n3c2CCCCC3)cc1", "inhibition": "0.212% (inactive)"},
      {"molecule": "C=CCN1C(=O)/C(=C\\c2cc(OC)c(O)c([N+](=O)[O-])c2)C(=O)NC1=S", "inhibition": "37.2% (inactive)"}
    ]}
  ]
}
